# Not all results are given here.
# aSyn 5UTR act = Activators working through SNCA 5'UTR binding (MLPCN). activity score, % (tested at 7.5 µM), hits read low. alpha-synuclein 5'UTR reporter, activators screen. hit rate 7.1% among 300,000. AID 1814; in the data active = activity score below about -60%
# An asterisk follows results filed as active.
SMILES,aSyn 5UTR act
Cc1cc(C)cc(NC(=O)C(=O)NCCCN2CCCC2=O)c1,-106*
CC(Oc1ccc(Cl)cc1Cl)c1nc(-c2ccc(NC(=O)c3cccnc3)cc2)no1 (stereo unspecified),92
Cc1ccc(/C=N/NC(=O)c2c(C)nc3ccc(Br)cn23)cc1,80
Nc1ccc(C(=O)N/N=C/c2cn(Cc3ccccc3F)c3ccccc23)cc1,72
COc1cccc(NC(=O)COc2ccc3c(c2)CCC3)c1,-65*
CC(=O)Nc1nc2cc3c(cc2s1)OCO3,-100*
CC(C)(C)c1ccc(NC(=O)CC2(C(F)(F)F)OCCO2)cc1,-112*
Cn1c2ccccc2c2cc(C(=O)N3CCN(CCO)CC3)sc21,-86*
CS(=O)(=O)NNC(=O)Cn1nnc(-c2ccc(OCc3ccccc3Cl)cc2)n1,-107*
[O-]/[N+](=C\C=C\c1ccccc1)c1ccccc1,-182*
COc1ccc2c(c1)CC/C(=C\c1ccc(C)o1)C2=O,-170*
Cc1ccc(Sc2c(CO)c(-c3ccccc3)nn2C)cc1,-86*
C/C(=N\NC(=O)c1ccccc1)c1ccc2c(c1)OCO2,-118*
COc1cc(/C=C2\OC(=O)c3c(OC)cccc32)ccc1O,-172*
COc1ccc(C(=O)Nc2nc(C)c(C)s2)cc1OC,-142*
O=[N+]([O-])c1ccccc1OCc1nc(-c2cccs2)no1,-114*
Fc1ccc(/C=N/NC(=S)Nc2ccc(Cl)cc2)cc1F,-132*
COc1ccc(C(=O)N=c2sc3ccccc3n2C)cc1,-193*
Clc1ccc(-c2noc(CN3CCOCC3)n2)cc1,-86*
CCOC(=O)N1CCN(C(=O)c2nc3ccccc3s2)CC1,-93*
COc1ccc(C(=O)Nc2ccc3nc(N4CCN(C)CC4)cc(C)c3c2)c(OC)c1,-78*
Oc1ccc(/C=C/c2cnccn2)cc1,-171*
C(=C\c1ccccn1)/c1cccnc1,-76*
O=C(Nc1ccc(C(F)(F)F)cc1)c1ccc2nc[nH]c2c1,-78*
Cc1ccc(N=Nc2c(N)n[nH]c2N)cc1,-93*
SMILES,aSyn 5UTR act
CC1CCN(C(=O)CSCC(=O)Nc2nc(-c3cccs3)cs2)CC1,-89*
Nc1ccccc1-c1nnc(SCc2ccccc2Cl)[nH]c1=O,-69*
O=Cc1ccc(-c2nc3ccccc3s2)o1,-98*
C(=C\c1nc(-c2cccnc2)no1)/c1ccccc1,-153*
O=C(Nc1ccccc1F)c1ccc(OCc2ccccc2)cc1,-141*
CN(C)c1ccc(/C=N/NC(=S)NCc2ccco2)cc1,-127*
CC(C)n1cnc2cc(NC(=O)c3ccco3)ccc21,-71*
COc1cccc(C(=O)Nc2nc3c(s2)CN(C)CC3)c1,-85*
Cc1c(C(=O)Nc2ccccc2F)cnn1-c1ccccc1,-163*
Cc1cc(C)c(S(=O)(=O)Nc2ccc(N(C)C)cc2)c(C)c1-n1cnnn1,-79*
O=C(Nc1cccc(Cl)c1)c1cnn2cccnc12,-202*
CN(C(=O)c1ccco1)c1nc(-c2ccccc2)cs1,-158*
COc1ccc(C)c2sc(NC(=O)C3=COCCO3)nc12,-77*
CCOC(=O)c1cnc2cc(-c3ccc(Cl)cc3)nn2c1N,-87*
CC(=O)Nc1cccc(NC(=O)CSc2ncc(-c3ccccc3)[nH]2)c1,-80*
O=C(CCc1nnc(CCCc2ccccc2)o1)NCCCC1CCCC1,-116*
C=CCn1c(=S)[nH]c2nc3c(cc2c1=O)CCCC3,-92*
Cc1c(C(=O)Nc2ccccc2[N+](=O)[O-])csc1-c1ccccc1,-142*
CCC1=Nc2cc(C(=O)NCC3CCCO3)ccc2Sc2ccc(Cl)cc21 (stereo unspecified),-74*
O=C(c1cc2cc(Br)ccc2[nH]1)N1CCc2ccccc21,-76*
Cc1nc(NC(=O)c2ccc(OCC(C)C)cc2)sc1Cc1ccc2c(c1)OCO2,-85*
C=CCn1c(O)c(N=NC(=S)Nc2ccccc2F)c2ccccc21,67
O=C(Nc1ccc2[nH]ncc2c1)c1ccc(F)cc1,-90*
CN1CCN(c2ccc(NC(=O)c3cccc(OCc4ccccc4)c3)cc2)CC1,-85*
O=C(c1ccc(F)cc1)N1CCC(c2ccccc2)C1 (stereo unspecified),-84*
SMILES,aSyn 5UTR act
O=C(Nc1ccccc1F)c1cc2nc(C(F)F)cc(C(F)F)n2n1,-71*
O=C1N=C(N2CCOCC2)SC1=C1CCCCC1,-85*
O=C(CCS(=O)(=O)c1cccs1)NC1CCCCCC1,-139*
COc1ccc(NC(=O)c2c(Cl)nc3ccccn23)cc1,-142*
O=C(Nc1ccc(Cl)cn1)Nc1ccccc1F,-153*
Cn1cccc1/C=C1\SC(=O)N(c2ccccc2)C1=O,-115*
COc1cccc(NC(=O)Nc2nc(SC(C)(C)C)ns2)c1,-130*
CC1Cc2cc(/C(O)=C3/C(=O)C(=O)N(CC4CCCO4)C3c3ccco3)ccc2O1 (stereo unspecified),-62*
O=C(O)Cn1cc(/C=c2/sc3nc4ccccc4n3c2=O)c2ccccc21,-162*
CCOc1ccc2nc(NC(=O)C34CC5CC(CC(NC(C)=O)(C5)C3)C4)sc2c1,-132*
Nc1nc(NC(=O)c2cccs2)nn1-c1ccccc1,-115*
COc1cccc(/C=N/Nc2ncnc3scc(-c4ccccc4)c23)c1O,61
O=C(Nc1ccn(Cc2ccccc2F)n1)c1ccc(COc2cccc(Br)c2)cc1,-150*
O=c1cccccc1NN=C1CCCCCC1,-140*
CC(=O)N/C(N)=N/c1nc(=O)c2ccccc2s1,-99*
CCCCOc1ccc(-c2nnc(-c3ccncc3)o2)cc1,-124*
Cc1c(C(=O)OCC(C)C)[nH]c2c1C(=O)CC(c1ccco1)C2 (stereo unspecified),70
Nc1n[nH]c(N)c1N=Nc1ccc(Cl)cc1,-131*
c1ccc(N2CCN(c3nc(-c4ccccn4)nc4ccccc34)CC2)cc1,-78*
NC(=O)C1CCN(Cc2ccc(OCc3ccccc3)cc2)CC1,-95*
COc1cc(C(=O)Nc2ccc(N(C)C)cc2)c([N+](=O)[O-])cc1OC,-75*
O=C(Nc1ccc(Cl)cc1)C1C2CCCCC21 (stereo unspecified),-150*
CCc1ccc(CN(C)C(=O)c2cc(COc3ccc(OC)cc3Cl)on2)nc1,-170*
O=C1CC(/C=C/c2ccc(Cl)cc2)=Nc2ccccc2N1,-226*
CC1(C)CC(=O)c2cnc(N3CCN(c4ccccc4)CC3)nc2C1,-62*
SMILES,aSyn 5UTR act
Cc1cc(Cl)ccc1OCCCC(=O)N1CCCCC1,-101*
Cc1ccc(-c2nnc(SCC(=O)N3CCCC3)o2)cc1C,-83*
CS(=O)(=O)c1nc(-c2ccc(F)cc2)cc(C(F)(F)F)n1,-126*
c1ccc(-n2ncc3c(NCC4CCCO4)ncnc32)cc1 (stereo unspecified),-132*
O=C1N/C(=C/c2ccsc2)C(=O)N1c1ccccc1,-96*
O=C(NC(=S)Nc1ncccn1)c1ccc(F)cc1,-203*
CCOc1ccc(/C=N/NC(=O)c2cc3c(OC)cc(OC)c(OC)c3[nH]2)cc1,-78*
O=C(Nc1nc2ccccc2[nH]1)C1CCCC1,-80*
CCCCC1(C)Nc2ccccc2-c2nc3ccccc3n21 (stereo unspecified),-146*
